# In all, about 110,000 compounds were measured (“z-score”: median about -0.1, highest 2% from about 2 on). This excerpt belongs to a sample that is enriched for the highest values. Active and inactive are the calls of the source.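 The calls were made as follows: active = z-score in the third read window above 3 or below -3; inactive = the rest.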
# Target: Metabotropic glutamate receptor 8 (Rattus norvegicus) (UniProt P70579)
# Test: mGluR8 Gi/Go-coupled signaling modulation – cell-based, rat, thallium flux, HTS, primary screen (AID 488969)
# Conditions: HEK293 rat mGluR8, GIRK (G protein-gated inwardly rectifying potassium channel) thallium flux, FluoZin2; at 10 µM; stronger effect = higher value; submaximal glutamate (EC20) added with thallium
# Sequence of Metabotropic glutamate receptor 8 (Rattus norvegicus) (P70579 whole entry, looked up): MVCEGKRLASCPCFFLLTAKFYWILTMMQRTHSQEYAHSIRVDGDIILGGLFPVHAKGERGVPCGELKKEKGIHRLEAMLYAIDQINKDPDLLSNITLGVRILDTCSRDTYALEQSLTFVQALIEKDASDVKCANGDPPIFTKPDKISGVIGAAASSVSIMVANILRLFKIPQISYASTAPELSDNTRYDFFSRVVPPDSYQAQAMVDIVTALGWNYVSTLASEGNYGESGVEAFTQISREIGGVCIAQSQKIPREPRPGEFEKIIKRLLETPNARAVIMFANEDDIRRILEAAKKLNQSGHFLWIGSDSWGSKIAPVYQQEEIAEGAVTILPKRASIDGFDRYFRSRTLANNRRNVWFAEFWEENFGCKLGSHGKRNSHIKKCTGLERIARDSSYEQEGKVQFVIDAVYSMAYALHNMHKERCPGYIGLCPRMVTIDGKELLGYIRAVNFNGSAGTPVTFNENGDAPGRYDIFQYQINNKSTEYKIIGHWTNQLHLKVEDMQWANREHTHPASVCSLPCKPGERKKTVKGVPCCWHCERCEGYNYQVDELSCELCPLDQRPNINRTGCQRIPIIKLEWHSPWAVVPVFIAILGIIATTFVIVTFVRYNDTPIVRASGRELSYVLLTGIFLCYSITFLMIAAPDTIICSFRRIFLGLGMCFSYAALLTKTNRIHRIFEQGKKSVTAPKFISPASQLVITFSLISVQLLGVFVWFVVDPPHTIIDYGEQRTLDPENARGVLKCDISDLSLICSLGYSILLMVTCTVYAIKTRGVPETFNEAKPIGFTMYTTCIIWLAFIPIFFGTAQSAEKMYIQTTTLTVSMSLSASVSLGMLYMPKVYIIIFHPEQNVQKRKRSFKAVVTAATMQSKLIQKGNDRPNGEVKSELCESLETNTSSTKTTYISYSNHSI
row,SMILES,z-score
1,COc1ccc(C(=O)N2CCN(C3CCCCC3)CC2)c(OC)c1,-0.579
2,CCN(CC)CCCNC(=O)c1cc(-c2ccc(Cl)c(Cl)c2)on1,5.37 (active)
3,CC(=O)CN1Cc2ccccc2/C1=N\C(=O)Nc1ccccc1,3.19 (active)
4,COC(=O)C(CC(C)C)NC(=O)c1ccc([N+](=O)[O-])cc1 (centres undefined),2.03
5,O=C(CSCc1cccc(Br)c1)N=Nc1c(O)[nH]c2ccccc12,-0.113
6,FC(F)Sc1ccc(NC(=S)NC2CCCCC2)cc1,-0.326
7,O=C(C1CCCCC1)N1CCC(c2nc3ccccc3[nH]2)CC1,-0.166
8,COc1ccccc1NC(=O)c1cc(S(=O)(=O)N2CCC3(CC2)OCCO3)ccc1F,-0.251
9,CN1CCc2c(sc(N)c2C(N)=O)C1,-0.167
10,CCOC(=O)c1c(N)sc(C(O)(C(F)(F)F)C(F)(F)F)c1-c1ccc(OC)cc1OC,-1.15
11,CC(/C=N/n1c(C2CCCCC2)n[nH]c1=S)=C\c1ccccc1,2.13
12,Cc1nnc2n(Cc3ccccc3)c(=O)c3c4c(sc3n12)COC(C)(C)C4,0.198
13,O=C(CCCC(=O)NC1CCCC1)NC1CCCC1,-0.0851
14,COc1ccc(CNC(=O)Cc2c(C(=O)O)[nH]c3ccccc23)cc1,-0.136
15,Cc1cccc(C(=O)NCCc2nnc(SCC(=O)Nc3nc(C)cs3)n2C)c1,2.62
16,O=S(=O)(Nc1cc(Cl)ccc1N1CCCCC1)c1cccs1,7.03 (active)
17,Cn1c(=O)c(NC(=O)c2ccccc2)c2n(c1=S)CCCCC2,-0.181
18,Cc1cc(=O)[nH]c(SCC(=O)NCCc2ccccc2)n1,1.96
19,CC(/C=N/n1c(-c2ccco2)n[nH]c1=S)=C\c1ccco1,0.1
20,CCC(=O)Nc1nc2ccc3nc(C)sc3c2s1,3.6 (active)
21,Cc1noc(C)c1COc1cccc(C(=O)OCC(=O)NC(=O)c2ccc(OC(F)F)cc2)c1,-0.262
22,CC(NS(=O)(=O)c1ccc(CCC(=O)NCc2cccnc2)cc1)c1ccccc1 (centres undefined),0.0386
23,CCOC(=O)c1sc(Nc2nc3c(OC)cccc3s2)cc1C,-0.137
24,Cc1ccc(C(=O)CSc2nnc(COc3ccc(C#N)cc3)n2-c2ccccc2)cc1,0.655
25,CC(=O)NC1=NN(C(C)=O)C(C)(CS(=O)(=O)c2ccc(C)c(C)c2)S1 (centres undefined),-0.323
26,CC(C)c1ccc2occ(-c3nn[nH]n3)c(=O)c2c1,3.29 (active)
27,CN(C)CCCNc1ncnc2c1cnn2-c1ccccc1,0.0262

row,SMILES,z-score
1,CCOc1ccccc1N1C(=O)CC(N(O)c2ccccc2)C1=O (centres undefined),-0.0542
2,Cc1cc(C)c(NC(=O)C2CCCN2C(=O)NC2CCCCC2)c(C)c1 (centres undefined),1.35
3,COc1ccc(Br)cc1S(=O)(=O)N1CCCC1,-0.0684
4,CCC(=O)N(Cc1cc2ccc(C)cc2n2nnnc12)C1CCCCC1,-0.401
5,CCOc1[nH]n(-c2ccc(Cl)cc2)c(=O)c1C=Nc1ccc(C)cc1,-0.176
6,C=CCn1c(SC2CCOC2=O)nc2sc(C)c(C)c2c1=O (centres undefined),-0.995
7,COc1ccc(-c2oc3ncnc(NCCN4CCOCC4)c3c2-c2ccc(OC)cc2)cc1,-0.338
8,CCc1nc(NCc2ccco2)c2oc3ccccc3c2n1,-0.48
9,CC1CCCCC1NC(=O)Cn1nnc(-c2ccc(Cl)cc2)n1 (centres undefined),0.119
10,Cc1ccc(C(=O)NC(=S)Nc2ccccc2C(F)(F)F)c(C)c1,0.996
11,CCOc1ccc(N2C(=O)c3ccccc3C2=O)cc1,-1.29
12,Cc1cccc(CC2CC(=O)N(c3ncccn3)C2=O)c1 (centres undefined),-0.533
13,OCCN(Cc1ccccc1)Cc1ccc(C(F)(F)F)cc1,-0.0102
14,CCCCNC(=O)CCn1c(=O)c2ccccc2n(Cc2ccc(F)cc2)c1=O,-0.407
15,CC1CCCCN1C/C=C/c1ccccc1[N+](=O)[O-] (centres undefined),-0.203
16,COc1cccc(/C=C/C(=O)Oc2ccc(C(=O)c3ccc(F)cc3)cc2)c1,-2.23
17,O=C(CNC1CCCCCC1)Nc1ccccc1N1CCCCC1,-0.23
18,COC(=O)c1ccc(Cl)c(NC(=O)CN(c2ccc3c(c2)OCO3)S(C)(=O)=O)c1,0.625
19,O=C(O)c1cc2c(ccc3ccccc32)[nH]1,-0.467
20,CCCC(C)NC(=O)c1ccc2[nH]c3c(c2c1)CC(C)CC3 (centres undefined),-0.815
21,NC(=O)c1cccnc1Sc1ccc(Cl)cc1,-0.431
22,CCCNC(=S)Nc1ccc(Cl)cc1C,-0.142
23,COc1ccccc1C(=O)NC(=S)Nc1ccc(NC(=O)c2cccs2)cc1,0.853
24,CC(C)(CNC(=O)/C=C/c1ccc(F)cc1)CNC(=O)/C=C/c1ccc(F)cc1,-0.186
25,Cc1ccc(/C=C/S(=O)(=O)N2CCC(C(=O)O)CC2)cc1,-0.628
26,O=C1c2oc3ccccc3c(=O)c2C(c2cccc(O)c2)N1c1ccccn1 (centres undefined),-0.576
27,CCOC(=O)c1ccc(N2C(=O)CC(N3CCC(O)(c4ccc(Cl)cc4)CC3)C2=O)cc1 (centres undefined),0.433

row,SMILES,z-score
1,Cc1ccc2cccc(NC(=S)NC(=O)c3ccnn3C)c2n1,2.25
2,CCOC(=O)c1c(NS(=O)(=O)c2ccc(Br)cc2)sc2c1CCC2,16.1 (active)
3,Cc1cc(NC(=O)c2cc3ccccc3oc2=O)no1,0.0723
4,Cn1c(N2CCN(C(=O)NC34CC5CC(CC(C5)C3)C4)CC2)nc2ccccc21,-0.317
5,O=C(NNC(=S)Nc1ccccc1)c1cccc(Br)c1,3.98 (active)
6,COc1ccccc1N(CN1CCCC1=O)C(=O)c1ccccc1F,-0.699
7,CCOc1ccc(NC(=O)Nc2ccc3nccnc3c2)cc1,-0.163
8,CC(=O)c1ccc(NC(=O)C2CCCN2S(=O)(=O)c2cccc3cccnc23)cc1 (centres undefined),-0.24
9,O=C(Nc1ccncc1)c1cccc(F)c1,0.415
10,COc1ccc(Nc2nc(N)nc(CSc3nnc(C)s3)n2)cc1,2.42
11,CC(Oc1cccc(Cl)c1)C(=O)Nc1ccc([N+](=O)[O-])cn1 (centres undefined),-0.576
12,C=CCNCCCOc1ccc(C)cc1Br,0.425
13,CCOC(=O)C1CCCN(C(=O)c2ccccc2SCCOC)C1 (centres undefined),0.188
14,CCC1(C)Cc2c(sc3c2c(=O)n(C)c2nnc(SCc4ccc5c(c4)OCO5)n32)CO1 (centres undefined),3.12 (active)
15,CCCCCCCn1c(=N)n(CC(=O)c2ccco2)c2ccccc21,4.65 (active)
16,C=CCN(CC=C)C(=S)Nc1ccccc1,-0.0866
17,Cc1ccccc1-c1nc(CN2CCC(C(=O)NCCCN3CCOCC3)CC2)c(C)o1,-0.636
18,Cc1ccc2cccc(N=Cc3c(C)[nH]n(-c4ccccc4)c3=O)c2n1,0.282
19,COCCNC(=O)CS(=O)Cc1nc(-c2ccc(Cl)cc2)oc1C (centres undefined),0.00619
20,Nc1nnc(C(=O)c2ccccc2N)s1,4.29 (active)
21,C/C(=N\NC(=O)c1cc2c(s1)CCC(C)C2)c1ccncc1 (centres undefined),-0.506
22,COc1ccccc1C(=O)NCCn1cc(SCC(=O)Nc2cc(C)on2)c2ccccc21,-0.181
23,COc1ccc(OC)c(C(=O)CSc2nc3cccnc3n2C)c1,0.718
24,CC1CN=C(N(C(=O)Nc2ccccc2)c2ccc(S(=O)(=O)N3CCOCC3)cc2)S1 (centres undefined),0.945
25,COc1ccc(S(=O)(=O)N(Cc2ccccc2)Cc2nc3ccccc3c(=O)[nH]2)cc1,-0.148
